Assay [1] concerns the target RAC-alpha serine/threonine-protein kinase (Homo sapiens) (UniProt P31749). As to conditions: at 0.1 µM.
The target is the same in assay [2]. The note with it: at 1 µM.
Assay [3] concerns the target RAC-beta serine/threonine-protein kinase (Homo sapiens) (UniProt P31751). As to conditions: at 0.1 µM.
Assay [4] has the same target. As to conditions: at 1 µM.
For assay [5], the target named is RAC-gamma serine/threonine-protein kinase (Homo sapiens) (UniProt Q9Y243). The note with it: at 0.1 µM.
Assay [6] has the same target. As to conditions: at 1 µM.
In assay [7] the target is G protein-coupled receptor kinase 6 (Homo sapiens) (UniProt P43250). As to conditions: at 0.1 µM.
Assay [8] shares this target. As to conditions: at 1 µM.
Assay [9] addresses T1, Rhodopsin kinase GRK7 (Homo sapiens) (UniProt Q8WTQ7).
T1 sequence (whole entry): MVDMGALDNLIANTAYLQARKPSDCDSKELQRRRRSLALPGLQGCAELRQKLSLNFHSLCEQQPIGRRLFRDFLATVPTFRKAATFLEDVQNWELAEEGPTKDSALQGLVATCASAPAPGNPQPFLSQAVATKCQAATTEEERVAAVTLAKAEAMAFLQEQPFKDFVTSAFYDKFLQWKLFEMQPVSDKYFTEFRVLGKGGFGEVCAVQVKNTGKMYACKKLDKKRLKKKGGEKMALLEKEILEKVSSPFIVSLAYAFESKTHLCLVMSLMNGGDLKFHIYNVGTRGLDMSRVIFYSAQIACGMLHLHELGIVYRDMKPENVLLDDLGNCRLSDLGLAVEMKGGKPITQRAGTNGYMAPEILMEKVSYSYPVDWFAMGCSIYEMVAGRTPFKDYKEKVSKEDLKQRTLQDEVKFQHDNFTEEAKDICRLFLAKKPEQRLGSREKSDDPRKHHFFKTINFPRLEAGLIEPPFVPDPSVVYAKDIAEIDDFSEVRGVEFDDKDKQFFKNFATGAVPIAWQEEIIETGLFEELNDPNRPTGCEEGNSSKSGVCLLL
As to conditions: at 0.1 µM.

The target in assay [10] is T1, Rhodopsin kinase GRK7 (Homo sapiens). As to conditions: at 1 µM.
Assay [11] concerns the target Serine/threonine-protein kinase MRCK alpha (Homo sapiens) (UniProt Q5VT25). As to conditions: at 0.1 µM.
For assay [12] the target is unchanged. The note with it: at 1 µM.
Assay [13] addresses Serine/threonine-protein kinase MRCK beta (Homo sapiens) (UniProt Q9Y5S2). The note with it: at 0.1 µM.
For assay [14] the target is unchanged. The note with it: at 1 µM.
The target of assay [15] is Ribosomal protein S6 kinase alpha-5 (Homo sapiens) (UniProt O75582). The note with it: at 0.1 µM.
Assay [16] shares this target. The note with it: at 1 µM.
The target in assay [17] is Ribosomal protein S6 kinase alpha-4 (Homo sapiens) (UniProt O75676). As to conditions: at 0.1 µM.
For assay [18] the target is unchanged. The note with it: at 1 µM.
Assay [19] addresses Ribosomal protein S6 kinase beta-1 (Homo sapiens) (UniProt P23443). The note with it: at 0.1 µM.
Assay [20] shares this target. The note with it: at 1 µM.

The term inhibition denotes the change of the read-out against control, counted positive when it falls.

Sequence of Ribosomal protein S6 kinase beta-1 (Homo sapiens) (P23443 whole entry, looked up): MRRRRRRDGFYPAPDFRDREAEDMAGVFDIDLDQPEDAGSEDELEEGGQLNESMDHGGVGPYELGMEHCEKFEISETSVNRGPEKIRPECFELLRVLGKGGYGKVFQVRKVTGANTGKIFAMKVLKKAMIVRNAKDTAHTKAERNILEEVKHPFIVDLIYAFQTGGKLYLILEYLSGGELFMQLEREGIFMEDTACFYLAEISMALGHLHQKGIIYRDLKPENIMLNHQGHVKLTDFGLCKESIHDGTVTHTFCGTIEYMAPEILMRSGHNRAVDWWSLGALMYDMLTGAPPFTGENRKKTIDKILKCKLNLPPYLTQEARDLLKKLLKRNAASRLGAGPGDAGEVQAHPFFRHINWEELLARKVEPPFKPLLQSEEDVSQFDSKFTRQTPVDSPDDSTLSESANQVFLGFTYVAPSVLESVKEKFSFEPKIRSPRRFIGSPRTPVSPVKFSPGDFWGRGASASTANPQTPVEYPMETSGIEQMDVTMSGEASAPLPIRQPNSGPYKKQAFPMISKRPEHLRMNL
Sequence of RAC-alpha serine/threonine-protein kinase (Homo sapiens) (P31749 whole entry): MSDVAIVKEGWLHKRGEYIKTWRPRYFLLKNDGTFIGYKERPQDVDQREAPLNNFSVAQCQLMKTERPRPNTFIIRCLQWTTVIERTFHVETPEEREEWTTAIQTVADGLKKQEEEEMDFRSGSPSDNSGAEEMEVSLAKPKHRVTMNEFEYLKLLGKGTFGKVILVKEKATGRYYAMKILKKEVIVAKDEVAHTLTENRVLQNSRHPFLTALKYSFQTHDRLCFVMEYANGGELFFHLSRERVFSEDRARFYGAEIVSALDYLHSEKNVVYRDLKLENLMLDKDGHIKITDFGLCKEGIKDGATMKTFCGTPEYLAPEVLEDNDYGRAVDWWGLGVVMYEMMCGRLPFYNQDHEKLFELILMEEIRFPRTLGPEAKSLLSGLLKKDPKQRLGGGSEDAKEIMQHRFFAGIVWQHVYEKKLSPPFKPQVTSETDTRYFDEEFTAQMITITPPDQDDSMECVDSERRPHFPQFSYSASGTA
Sequence of G protein-coupled receptor kinase 6 (Homo sapiens) (P43250 whole entry, looked up): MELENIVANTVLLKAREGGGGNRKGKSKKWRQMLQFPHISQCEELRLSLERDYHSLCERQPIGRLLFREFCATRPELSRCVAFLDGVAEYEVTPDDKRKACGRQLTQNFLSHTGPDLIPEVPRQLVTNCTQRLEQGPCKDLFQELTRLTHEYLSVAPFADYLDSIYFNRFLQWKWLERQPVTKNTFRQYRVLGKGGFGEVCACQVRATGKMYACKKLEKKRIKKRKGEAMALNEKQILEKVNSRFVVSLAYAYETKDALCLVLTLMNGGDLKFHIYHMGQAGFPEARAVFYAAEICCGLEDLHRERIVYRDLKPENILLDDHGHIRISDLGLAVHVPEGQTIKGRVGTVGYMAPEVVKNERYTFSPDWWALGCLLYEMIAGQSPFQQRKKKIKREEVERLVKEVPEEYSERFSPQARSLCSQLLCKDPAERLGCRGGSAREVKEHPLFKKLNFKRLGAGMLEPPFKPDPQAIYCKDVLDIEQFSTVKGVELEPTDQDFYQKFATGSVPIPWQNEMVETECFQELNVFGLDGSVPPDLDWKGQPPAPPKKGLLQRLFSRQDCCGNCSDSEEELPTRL
Sequence of RAC-gamma serine/threonine-protein kinase (Homo sapiens) (Q9Y243 whole entry): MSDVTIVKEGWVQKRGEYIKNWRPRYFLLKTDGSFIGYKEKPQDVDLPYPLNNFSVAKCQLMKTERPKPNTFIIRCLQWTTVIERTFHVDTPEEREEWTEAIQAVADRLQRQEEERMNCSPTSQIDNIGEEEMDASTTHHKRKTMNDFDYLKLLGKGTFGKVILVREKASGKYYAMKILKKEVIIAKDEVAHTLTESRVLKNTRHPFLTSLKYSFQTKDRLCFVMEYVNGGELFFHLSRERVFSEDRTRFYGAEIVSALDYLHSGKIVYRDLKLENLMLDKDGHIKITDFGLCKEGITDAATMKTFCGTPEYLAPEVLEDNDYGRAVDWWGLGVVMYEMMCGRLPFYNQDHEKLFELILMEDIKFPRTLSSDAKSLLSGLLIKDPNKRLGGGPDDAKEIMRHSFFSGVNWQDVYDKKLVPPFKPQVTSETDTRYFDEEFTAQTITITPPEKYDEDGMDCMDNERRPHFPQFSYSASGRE
Sequence of Ribosomal protein S6 kinase alpha-4 (Homo sapiens) (O75676 whole entry, looked up): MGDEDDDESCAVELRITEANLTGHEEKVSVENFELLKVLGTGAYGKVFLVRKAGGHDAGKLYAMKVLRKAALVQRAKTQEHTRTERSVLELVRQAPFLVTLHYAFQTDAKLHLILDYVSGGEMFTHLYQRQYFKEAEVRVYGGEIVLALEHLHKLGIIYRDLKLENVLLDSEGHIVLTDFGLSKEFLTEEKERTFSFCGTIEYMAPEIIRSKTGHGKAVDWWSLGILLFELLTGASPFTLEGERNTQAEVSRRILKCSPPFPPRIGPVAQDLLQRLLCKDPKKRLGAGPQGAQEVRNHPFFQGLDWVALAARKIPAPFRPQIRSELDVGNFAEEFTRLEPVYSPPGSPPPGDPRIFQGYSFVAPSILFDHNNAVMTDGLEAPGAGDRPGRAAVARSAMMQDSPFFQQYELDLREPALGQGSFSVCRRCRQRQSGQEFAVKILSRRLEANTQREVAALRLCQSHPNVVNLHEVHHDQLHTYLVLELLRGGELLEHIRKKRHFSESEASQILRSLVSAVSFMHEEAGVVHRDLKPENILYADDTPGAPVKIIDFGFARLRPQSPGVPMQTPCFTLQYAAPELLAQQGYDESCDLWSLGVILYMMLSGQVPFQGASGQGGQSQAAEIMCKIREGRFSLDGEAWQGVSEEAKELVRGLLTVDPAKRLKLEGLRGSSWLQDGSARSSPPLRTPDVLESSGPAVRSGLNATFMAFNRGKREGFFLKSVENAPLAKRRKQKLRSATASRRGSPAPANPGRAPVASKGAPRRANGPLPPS
Sequence of Ribosomal protein S6 kinase alpha-5 (Homo sapiens) (O75582 whole entry, looked up): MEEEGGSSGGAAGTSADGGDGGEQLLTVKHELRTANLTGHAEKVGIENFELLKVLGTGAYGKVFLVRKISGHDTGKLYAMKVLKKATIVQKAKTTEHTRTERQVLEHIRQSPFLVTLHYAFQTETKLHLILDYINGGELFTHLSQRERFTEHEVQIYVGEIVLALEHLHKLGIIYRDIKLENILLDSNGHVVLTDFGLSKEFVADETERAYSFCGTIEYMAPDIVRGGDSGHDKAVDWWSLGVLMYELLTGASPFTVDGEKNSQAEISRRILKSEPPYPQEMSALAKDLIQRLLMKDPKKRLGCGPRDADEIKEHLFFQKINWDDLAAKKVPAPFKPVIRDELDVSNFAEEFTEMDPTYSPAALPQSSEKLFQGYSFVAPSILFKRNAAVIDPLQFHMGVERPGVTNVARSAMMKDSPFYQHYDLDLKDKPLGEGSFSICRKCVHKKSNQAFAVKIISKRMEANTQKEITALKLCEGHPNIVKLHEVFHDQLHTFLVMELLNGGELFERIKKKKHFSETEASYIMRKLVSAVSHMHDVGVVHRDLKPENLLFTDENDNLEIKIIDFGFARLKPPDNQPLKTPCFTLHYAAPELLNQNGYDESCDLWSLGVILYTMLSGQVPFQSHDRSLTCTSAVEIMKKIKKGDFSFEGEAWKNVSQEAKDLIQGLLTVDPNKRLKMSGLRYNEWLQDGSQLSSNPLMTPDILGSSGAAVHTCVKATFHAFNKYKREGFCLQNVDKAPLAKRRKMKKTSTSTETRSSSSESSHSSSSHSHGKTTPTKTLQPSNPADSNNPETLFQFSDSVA
Sequence of RAC-beta serine/threonine-protein kinase (Homo sapiens) (P31751 whole entry): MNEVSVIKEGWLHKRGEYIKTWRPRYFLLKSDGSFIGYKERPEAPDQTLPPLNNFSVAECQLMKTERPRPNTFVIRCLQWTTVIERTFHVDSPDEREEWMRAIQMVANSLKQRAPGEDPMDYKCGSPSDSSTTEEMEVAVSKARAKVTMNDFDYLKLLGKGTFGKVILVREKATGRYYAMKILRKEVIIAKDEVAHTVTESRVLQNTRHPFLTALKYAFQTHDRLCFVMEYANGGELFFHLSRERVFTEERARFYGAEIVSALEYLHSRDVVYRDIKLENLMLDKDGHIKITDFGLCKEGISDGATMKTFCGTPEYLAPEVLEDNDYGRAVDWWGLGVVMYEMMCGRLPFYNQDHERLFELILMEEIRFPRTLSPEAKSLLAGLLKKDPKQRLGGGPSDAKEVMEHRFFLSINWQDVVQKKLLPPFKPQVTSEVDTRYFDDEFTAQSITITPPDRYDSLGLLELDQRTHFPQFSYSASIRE

`CS(=O)(=O)CCNCc1cc(-c2cc3c(Nc4ccc(OCc5cccc(F)c5)c(Cl)c4)ncnc3s2)cs1`: the inhibition in assay [1] was determined as 0.79%; in assay [2] it was 0.35%; in assay [3], 0.7%; in [4], 1.93%; in assay [5], 1.15%; in assay [6], 3.27%. Further, the inhibition was 6.28% in assay [7]; 6.32% in assay [8]; 8.59% in [9]; 4.24% in assay [10]; 2.36% in assay [11]; 5.45% in [12]. Further, the inhibition in assay [13] was -0.63%; in [14], 2.8%; in assay [15] it was 2.17%; in assay [16] it was 1.79%; in assay [17] it was 3.41%; in assay [18], 4.94%. In addition, the inhibition in [19] was found to be 2.17%; in assay [20] it was 4.75%.

Regarding `COc1cc(Nc2ncc(-c3ccccc3)o2)cc(OC)c1OC`, the inhibition in assay [1] is -1.72%; in [2] it was -1.61%; in [3] it was -2.18%; in assay [4], -1.88%; in [5], -1.76%; in [6] it was 1.14%. For the same compound, the inhibition in [7] was -1.02%; in assay [8] it was -0.02%; in assay [9] it was 3.87%; in assay [10], -9.33%; in assay [11], 2.53%; in [12], 3.73%. Moreover, the inhibition is 0.08% in assay [13]; 0.86% in [14]; 0.23% in assay [15]; 0.82% in assay [16]; -1.71% in assay [17]; 0.02% in assay [18]. Besides, the inhibition in [19] was -0.45%; in assay [20] it was 3.55%.

In the case of `O=C(Nc1n[nH]c2cc(-c3ccccc3)ccc12)C1CC1`, the inhibition is 0.57% in [1]; -0.63% in [2]; 1.2% in [3]; 1.68% in assay [4]; 0.33% in assay [5]; 2.94% in assay [6]. Moreover, the inhibition in assay [7] is 2.59%; in assay [8] it was 3.48%; in [9] it was 3.13%; in assay [10] it was 3.52%; in assay [11], 0.05%; in assay [12], -1.04%. Further, the inhibition was 0.91% in assay [13]; 0.02% in assay [14]; 5.17% in assay [15]; 5.56% in assay [16]; 2.14% in assay [17]; 1.76% in assay [18]. In addition, the inhibition is 0.9% in [19] and 1.27% in assay [20].

Take `NS(=O)(=O)c1ccc(N/N=C2\C(=O)Nc3ccc(-c4cnco4)cc32)cc1`: the inhibition in [1] was -3.71%; in assay [2], -3.3%; in assay [3], -3.63%; in [4] it was -1.8%; in [5], -3.1%; in assay [6], -0.96%. Further, the inhibition in assay [7] is -0.25%; in [8], 2.71%; in [9], 8.59%; in [10], 7.29%; in assay [11], 0.37%; in assay [12], 8.38%. Besides, the inhibition is 0.26% in assay [13]; 6.65% in assay [14]; -1.59% in [15]; -0.36% in assay [16]; 0.74% in assay [17]; 3.26% in [18]. The values for the inhibition in assay [19] and in assay [20] were 0.79% and 6.58%, respectively.

Turning to `COc1cccc(/C=N/Nc2ncnc3c2cnn3-c2cccc(OC)c2)c1`, the inhibition in assay [1] is 1.02%; in assay [2], -0.26%; in assay [3], 2.42%; in assay [4], 1.51%; in assay [5], 2.66%; in [6] it was 3.67%. Moreover, the inhibition in assay [7] is 5.6%; in [8], 4.38%; in assay [9], 9.5%; in assay [10], 5.51%; in [11], 1.64%; in assay [12] it was -0.23%. The inhibition in assay [13] is -0.8%; in assay [14], 0.84%; in [15], 2.19%; in assay [16] it was -0.07%; in [17] it was 2.48%; in [18] it was 2.78%. In addition, the values for the inhibition in assay [19] and in assay [20] were 1.49% and 2.2%, respectively.

`COc1ccc2cc(-c3c(-c4ccncc4)nc(-c4ccc(S(C)(=O)=O)cc4C)n3C)ccc2c1`: the inhibition stood at 1.8% in assay [1]; 1.99% in assay [2]; 2.93% in [3]; 2.26% in assay [4]; 2.8% in assay [5]; 4.98% in assay [6]. Further, the inhibition in assay [7] came out at 5.87%; in assay [8], 8.14%; in assay [9], 4.36%; in [10] it was 8.69%; in assay [11], 0.29%; in assay [12], 1.6%. The inhibition in assay [13] is 2.15%; in [14] it was 1.98%; in [15], 3.82%; in assay [16], 5.44%; in assay [17], 7.21%; in assay [18], 9.9%. Besides, the inhibition in assay [19] was 1.75%; in assay [20], 3.34%.

For the compound `COc1cc(Nc2ncc3c(C)nc(-c4cccc(Oc5ccccc5)c4)n3n2)cc(OC)c1OC`, the inhibition came to 0.97% in assay [1]; 1.22% in [2]; 0.47% in assay [3]; 1.85% in assay [4]; 1.02% in [5]; 1.43% in [6]. For the same compound, the inhibition in assay [7] is 1.19%; in assay [8], -5.44%; in assay [9], -0.36%; in assay [10], -5.43%; in assay [11], 0.02%; in [12], -0.11%. Further, the inhibition is 0.97% in [13]; 1.86% in assay [14]; 8.17% in [15]; 7.74% in assay [16]; 0.96% in assay [17]; 2.98% in assay [18]. The results for the inhibition in assay [19] and in assay [20] were 1.98% and 3.01%, respectively.

Source of the values: ChEMBL document CHEMBL1961873, “Compounds: GSK PKIS; Assays: Nanosyn kinase panel” (2012).
